“And” between values parts separate entries of the source, which are not always exact repeats. Equal entries are not always repeated. In all, about 16,000 compounds went through this assay and about 160 (1%) were called active. Roughly 8% stayed inconclusive and do not appear here. This excerpt belongs to a sample that is enriched for actives. Values without a mark were called inactive. Calls follow the shape of the dose curve; as a rule, active = well fitted activation curve with a large enough effect; inconclusive = small, poorly fitted or top-dose-only effect; inactive = no such curve, though single readings can be large or run the other way.
target: Rap guanine nucleotide exchange factor 3 (Homo sapiens) (UniProt O95398); assay: Validation qHTS for agonist of cAMP-regulated guanine nucleotide exchange factor 3 (EPAC1); conditions: EPAC1 Rap1b BODIPY-GDP exchange, fluorescence; max response: active compounds read high, percent of cAMP control response; also: nearly all actives have a fitted effect of over 70% in size
Sequence (O95398 whole entry, looked up): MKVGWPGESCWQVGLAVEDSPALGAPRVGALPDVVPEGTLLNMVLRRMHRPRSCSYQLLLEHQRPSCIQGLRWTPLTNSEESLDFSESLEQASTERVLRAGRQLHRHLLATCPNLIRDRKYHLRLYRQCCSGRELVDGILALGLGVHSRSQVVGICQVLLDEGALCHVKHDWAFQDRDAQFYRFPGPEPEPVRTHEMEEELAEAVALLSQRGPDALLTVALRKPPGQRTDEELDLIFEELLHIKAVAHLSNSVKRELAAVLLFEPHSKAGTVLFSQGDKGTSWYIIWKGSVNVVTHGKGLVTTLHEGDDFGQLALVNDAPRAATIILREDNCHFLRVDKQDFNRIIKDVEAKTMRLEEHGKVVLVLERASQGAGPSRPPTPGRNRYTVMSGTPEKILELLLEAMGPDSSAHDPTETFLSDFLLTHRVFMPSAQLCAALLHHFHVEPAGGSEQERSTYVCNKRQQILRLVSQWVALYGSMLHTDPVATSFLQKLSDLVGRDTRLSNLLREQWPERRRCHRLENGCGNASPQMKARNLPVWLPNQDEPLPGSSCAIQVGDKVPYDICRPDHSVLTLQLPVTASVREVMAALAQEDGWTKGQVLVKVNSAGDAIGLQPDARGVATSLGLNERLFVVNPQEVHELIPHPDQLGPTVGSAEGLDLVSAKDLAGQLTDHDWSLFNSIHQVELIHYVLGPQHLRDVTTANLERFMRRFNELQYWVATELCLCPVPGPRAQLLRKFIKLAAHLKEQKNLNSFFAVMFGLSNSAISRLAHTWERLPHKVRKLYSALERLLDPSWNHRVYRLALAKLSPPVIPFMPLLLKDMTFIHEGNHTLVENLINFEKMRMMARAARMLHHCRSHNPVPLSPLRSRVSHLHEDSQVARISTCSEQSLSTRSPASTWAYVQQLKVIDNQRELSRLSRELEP
From the text: Assay Provider (PI): Xiaodong Cheng Ph.D.
The University of Texas Medical Branch, […], TX
In multi-cellular eukaryotic organisms, the effects of cAMP are transduced by two ubiquitously-expressed intracellular cAMP receptors, the classic protein kinase A/cAMP-dependent protein kinase (PKA/cAPK) and the more recently discovered exchange protein directly activated by cAMP/cAMP-regulated guanine nucleotide exchange factor (EPAC/cAMP-GEF). Both PKA and EPAC are ubiquitously expressed in all tissues, and an increase in intracellular cAMP levels will lead to the activation of both PKA and EPAC. Therefore, careful dissections of the individual role and relative contribution of EPAC and PKA within the overall cAMP signaling in various model systems are critical for further elucidating the mechanism of cAMP signaling. To date no EPAC-specific antagonists and agonist, as well as isoform-specific agonists have been reported, and developing EPAC-specific pharmacological probes to determine the physiological functions that EPAC play in the overall cAMP-mediated signaling remains a major challenge within the research field. Furthermore, identified regulators of EPAC may lead to new mechanism-based therapeutic strategies specifically targeting the EPAC / cAMP-signaling components as EPAC has been implicated to play important roles in major human pathological conditions such as diabetes, heart disease, and cancer.
This qHTS will be used to screen the Molecular Libraries Small Molecule Repository (MLSMR) as a concentration-titration series using the NCGC unique quantitative screening (qHTS) platform to find activators for EPAC1. In addition, this assay will also be used as a counterscreen for the EPAC2 qHTS. This fluorescent based assay is developed and validated for EPAC1 that measures exchange using EPAC effector Rap1 complex with BODIPY-GDP, a GDP analog with a tethered fluorophores. Activators are identified by monitoring the change in fluorescence signal as the exchanged free BODIPY-GDP has a reduced fluorescence compared to Rap1-bound BODIPY-GDP. Increase in signal (activation) is the desired outcome for the EPAC1 agonist while no activity in this assay is desired for the EPAC2 agonist counterscreen.
[1] de Rooij, J., Zwartkruis, F. J., Verheijen, M. H., Cool, R. H., Nijman, S. M., Wittinghofer, A., and Bos, J.L. (1998) Nature 396, 474-477.
Briefly, three uL of reagents (100 nM EPAC1, 250 nM RAP1B-BODIPY-GDP, 50 uM GDP) were dispensed into a 1536-well Greiner black solid-bottom medium binding assay plate. Controls and test compounds (23 nL) were transferred to the plate via a Kalypsys pin tool equipped with a 1536-pin array. The plates were centrifuged at 1,000 rpm for 15 seconds followed by 5 minute incubation at room temperature. The assay plates were read at 5 minute intervals for 30 minutes in the ViewLux plate reader using 480nm excitation and 540nm emission filters. The results were normalized to the agonist positive control of 6.5 mM cAMP.
% is scaled to controls: 0 for no effect and ±100 for the full control effect; potency is read from the fitted curve at half-maximal effect.

SMILES | max response | Potency
O=C(c1csnn1)N1CCC[C@@]2(CCN(c3cccc(-c4ccccc4)c3)C2)C1 | -63.8% | 
O=C(c1cc2ccccc2o1)N1CCN(Cc2ccccc2)CC1 | -2.2% | 
CC1(C)[C@@H]2CC[C@@]1(C)[C@H](OC(=O)CSC#N)C2 | -10.5% | 
O=C(c1cc(C(F)(F)F)cc(C(F)(F)F)c1)N1CCC[C@@]2(CCN(c3ccccn3)C2)C1 | -122% | 
COc1ccc(CNc2ncncc2-c2ccccc2C)c(OC)c1 | -35% | 
CC1=C(/C=C/C(C)=C/C=C/C(C)=C/C=C/C=C(C)/C=C/C=C(C)/C=C/C2=C(C)CCCC2(C)C)C(C)(C)CCC1 | -9% | 
O=C(O)CCC(=O)O | -16.2% | 
Cc1noc(C)c1-c1nc(Nc2ccccc2)c2ccccc2n1 | -34.4% | 
COC1[C@H](OC(N)=O)C(O)[C@H](Oc2ccc3c(O)c(NC(=O)c4ccc(O)c(CC=C(C)C)c4)c(=O)oc3c2C)OC1(C)C (some centres not stated) | 12.3% | 
COc1ccc(Oc2ncc3nc(-c4ccc(F)cc4)c(=O)n(C)c3n2)cc1 | -48.7% | 
CC(C)NC(=O)N1CCC2(CC1)CCN(C(=O)c1cccn1C)CC2 | -49.6% | 
Nc1ncnc2c1c(I)cn2[C@@H]1C[C@H](N)[C@@H](O)[C@H]1O | -1.21% | 
OCC1CCCN(c2nc3cc4c(cc3cc2CNCc2cccs2)OCO4)C1 (configuration not stated) | -2.38% | 
CC(C(=O)O)c1ccc(C2CCCCC2)c2ccccc12 (configuration not stated) | 5.84% | 
O=C(CN1Cc2ccccc2OC(c2ccccc2)C1)N1CCCCC1c1cccnc1 (configuration not stated) | 3.86% | 
COc1ccc(/C=C2\NC(=O)[C@@H]3Cc4ccccc4CN3C2=O)cc1 | 5.8% | 
Cc1ccc(/C(=C/CN2CCCC2)c2ccccn2)cc1 | -20.9% | 
O=c1c(-c2cc(F)cc(F)c2)nc2cnc(Oc3ccccc3)nc2n1C[C@H]1CCCO1 | -26.8% | 
CCc1nc2cc(C(=O)NCC3CCS(=O)(=O)C3)cc(NC(=O)c3ccccc3OC)c2n1C (configuration not stated) | -13.5% | 
Cc1nc2cnc(Nc3ccccc3)nc2n(Cc2ccc(F)cc2)c1=O | 15.4% | 
CCCN(C/C=C\I)[C@@H]1CCc2cccc(O)c2C1 | -15.6% | 

SMILES | max response | Potency
N#Cc1ccc[n+](CC(=O)c2ccc(F)cc2)c1 | 3.1% | 
O=C(c1csnn1)N1CCC2(CC1)CN(c1ncccn1)C2 | 26.8% | 
CN(Cc1cccc2ncccc12)C(=O)c1cnn(-c2nccc(-c3ccccc3F)n2)c1C1CC1 | -28.3% | 
N[C@H](C(=O)O)c1ccc(C(=O)O)c(O)c1 | -1.36% and -12.7% | 
CC(=O)OCC(=O)[C@@]1(O)CCC2C3CCC4=CC(=O)CC[C@@]4(C)[C@]3(F)C(O)C[C@]21C (some centres not stated) | -5.21% | 
O=C(NCCN1CCOCC1)c1cnn(-c2nccc(-c3cccs3)n2)c1C1CC1 | -10.9% | 
COC(=O)c1ccccc1C(=O)NCc1nc(N2CCCC2)c2cccc(C)c2n1 | -26.9% | 
O=C(Nc1ccc(O)cc1)c1ccccc1O | 7.12% | 
O=C(Nc1cccc(F)c1)N1CC2(CCN(C(=O)c3cnccn3)CC2)C1 | 7.33% | 
Cn1cc(-c2nc3cncnc3n(-c3ccccc3)c2=O)c2ccccc21 | -219% | 
FC(F)(F)c1ccccc1-c1nc(-n2ccnc2)c2ccccc2n1 | 0.971% | 
CC(C)NC(=O)N1CCCC2(CCN(C(=O)c3cccn3C)CC2)C1 | -48.1% | 
C=CC(C1=CC(=O)C=CC1=O)c1ccc(O)cc1 (configuration not stated) | 3.74% | 
O=C(C[n+]1ccncc1)c1ccc2c(c1)CCCC2 | -14.9% | 
O=C1NS(=O)(=O)c2ccccc21 | -6.7% and 22.2% | 
C[C@H]1C[C@H]2[C@@H]3CCC4=CC(=O)C=C[C@]4(C)[C@@H]3C(=O)C[C@]2(C)[C@@]1(O)C(=O)CO | 0.445% | 
C=C1C(=CC=C2CCC[C@]3(C)[C@@H]([C@H](C)C=C[C@H](C)C(C)C)CC[C@@H]23)C[C@@H](O)C[C@@H]1O | -167% | 
CNc1nc(-c2ccccc2OC)nc2ccccc12 | 24.4% | 
Cn1cccc1C(=O)N1CCC2(CC1)CN(c1cccc(-c3ccccc3)c1)C2 |  | 112 µM (active)
CC(=O)Nc1ccccc1-c1nc(CNC(=O)c2ccc(Cl)cc2)c(C)o1 | -0.968% | 
Cc1cccc(CN2Cc3cccc4c3[C@H](C=CC4)CC2=S)c1 | 29.3% | 

SMILES | max response | Potency
CC(C)C(=O)NC(C)c1nnc2n1CCN(Cc1cccc3ncccc13)CC2 (configuration not stated) | -0.781% | 
O=C(c1cc(C(F)(F)F)cc(C(F)(F)F)c1)N1CCC2(CCCN(Cc3ccncc3)C2)CC1 | -115% | 
O=C(OCCN1CCOCC1)C1(c2ccccc2)CCCCC1 | 0.319% and -0.482% and -4.96% | 
CC(O)(COc1ccccc1)c1ccc2c(c1)CN(Cc1cn[nH]c1-c1ccc(F)cc1)CCO2 (configuration not stated) | 6.27% | 
CS(=O)(=O)N1CCC[C@@]2(CCN(c3ccncc3)C2)C1 | -34% | 
C=C1C(=CC=C2CCC[C@@]3(C)[C@@H]2CC[C@H]3[C@H](C)CCCC(C)C)C[C@@H](O)C[C@@H]1O | -125% | 
CC(=O)Oc1c2c(c3c(c1CC=C(C)C)O[C@@]14C(=CC5CC1C(C)(C)OC4(C/C=C(\C)C(=O)O)C5=O)C3=O)OC(C)(CCC=C(C)C)C=C2 (some centres not stated) | -112% | 
COc1ccccc1-c1nc(N2CCN(C)CC2)c2ccccc2n1 | -31.8% | 
N#CCCn1c(=O)c(-c2cc(F)cc(F)c2)nc2cnc(Oc3ccccc3)nc21 | 3.54% | 
O=C(O)CCc1cccnc1 | -31.6% | 
CN(Cc1ccco1)c1cc(-c2ccccc2C(F)(F)F)ncn1 | 17% | 
COc1ccc(-c2nc3cnc(OC)nc3n(Cc3ccc(F)cc3)c2=O)cc1 | -45.5% | 
COc1ccc(CNc2ncnc3ccc(-c4cccnc4)cc23)c(OC)c1 | -62.5% | 
O=C(c1cc(C(F)(F)F)cc(C(F)(F)F)c1)N1CCC2(CCCN(c3ccccn3)C2)CC1 | -45% | 
O=C(O)C(O)[C@@](O)(Cc1ccc(O)cc1)C(=O)O (some centres not stated) | 6.44% | 
C[C@@H]1CN(Cc2ccc3c(c2)CN(Cc2ccc(Oc4ncccn4)cc2)CCO3)C[C@H](C)O1 | -1.6% | 
Nc1ccc2c3c(cccc13)C(=O)NC2=O |  | 7.08 µM (active)
CN1CCN(c2ncncc2-c2ccc(C(=O)N(C)C)cc2)CC1 | -22% | 
O=C1NC(CC(=O)N2CCC(n3c(C4CCC4)nc4cccnc43)CC2)c2ccccc21 (configuration not stated) | 2.72% | 
CC1CC2C3CCC4=CC(=O)C=C[C@]4(C)[C@@]3(F)[C@@H](O)C[C@]2(C)[C@@]1(O)C(=O)CO (some centres not stated) | 3.48% | 
CN1CC(O)c2cc(N=NC(N)=O)c(O)cc21 (configuration not stated) | -6.9% | 

SMILES | max response | Potency
CN(C)C(=O)[C@@H]1C[C@@H](Sc2nc3ccccc3[nH]2)CN1Cc1ccc(Cl)cc1 | 0.834% | 
CCC1CN(CCNC(=O)c2ccsc2)Cc2cc(OC)ccc2O1 (configuration not stated) | 4.39% | 
COc1ccc(C)cc1N1C(=O)[C@@H]2C[C@H]1CN2Cc1cccc(OC)c1O | -2.66% | 
COc1cc(=O)n2c(c1C(=O)N(C)Cc1nccs1)CCN(Cc1ccc(Cl)cc1)CC2 | -7.19% | 
Fc1cccc(/C=N\N=C/c2cccc(F)c2)c1 | -1.27% | 
C=C1C(=C/C=C2\CCC[C@]3(C)[C@@H]([C@H](C)CCCC(C)(C)O)CC[C@@H]23)C[C@@H](O)C[C@@H]1O | -16.6% | 
C=C1C(=O)C23C(O)C1CCC2[C@]12COC3(O)C(O)C1C(C)(C)CC[C@H]2O (some centres not stated) | -116% | 
COC(=O)N1CCC[C@@]2(CCN(C(=O)NC(C)C)C2)C1 | -60.9% | 
c1ccc2c(Nc3ccncc3)nc(-c3ccoc3)nc2c1 | -4.89% | 
COc1ccc(CN2CCOc3c(cc(-c4ncc(C(F)(F)F)cc4Cl)cc3OCC3CCCO3)C2)c(O)c1 (configuration not stated) | -26% | 
c1ccc2nc(C3=NCCN3)cnc2c1 | 0.273% | 
CCCCCCCC/C=C\CCCCCCCC(=O)OC[C@H](CO)OC(C)=O | -42.9% | 
CC(=O)c1ccc(F)c(-c2cc(C)cc3c2OC(CNC(=O)Cc2c[nH]c4ccccc24)C3)c1 (configuration not stated) | 24.4% | 
Oc1ccc2c(c1)OCC1c3cc4c(cc3OC21)OCO4 (configuration not stated) | 5.11% | 
O=C1CCN(CCc2ccccc2)CCN1CCOc1ccccc1 | 21.5% | 
O=C1C[C@H]2C=CCc3cccc(c32)CN1Cc1ccccc1 | -26.6% | 
O=c1cnc2cnc(Nc3ccccc3)nc2n1Cc1ccc(F)cc1 | -19.3% | 
Cc1cnc(C(=O)N2CCOc3ccc(CN4CCCC(C(=O)c5cccnc5)C4)cc3C2)[nH]1 (configuration not stated) | -8.53% | 
COc1cc2c(cc1OC)[C@@H](Cc1cc(OC)c(OC)c(OC)c1)[N+](C)(CCCOC(=O)CC/C=C/CCC(=O)OCCC[N+]1(C)CCc3cc(OC)c(OC)cc3[C@H]1Cc1cc(OC)c(OC)c(OC)c1)CC2 (some centres not stated) | -11.5% and 6.58% | 
